In PubChem BioAssay one finds composite z-score and z-score data, which are given here for four compounds.

Where “and” joins values, the source holds several entries; their conditions need not be identical. Identical values can stand only once. Calls of active or inactive are those of the source.

Experiment [1] in a line: small molecules captured by biotinylated probe aFSTL3 – biochemical, small-molecule microarray, fluorescence 635/667, stem cell growth factor project, primary screen (AID 1064).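 Note: measures binding of the biotinylated anti-FSTL3 antibody to printed compounds.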 The settings on record: higher = more signal.
Experiment [2] can be described thus: binders from COS7 lysate, DM2A8 probe, primary screen, torsin A project, cell lysate, small-molecule microarray, fluorescence 635/667 (AID 1065). The conditions noted are these: higher = more signal, COS7 lysate expressing mutant human TOR1A.
Experiment [3] can be described thus: small molecules captured by biotinylated probe aFGF2 – biochemical, small-molecule microarray, fluorescence 635/667, stem cell growth factor project, primary screen (AID 1067).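 Note: measures binding of biotinylated aFGF2 protein to printed compounds on slides; z-score merges feature fluorescence and signal-to-noise across triplicate slides.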 The settings on record: higher = more signal.
Experiment [4] in a line: small molecules captured by biotinylated probe aFGF10 – biochemical, small-molecule microarray, fluorescence 635/667, stem cell growth factor project, primary screen (AID 1071).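 Note: score merges 667 nm spot intensity and signal to noise from triplicate slides.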 The conditions noted are these: higher = more signal.
Experiment [5] concerns the target Neurogenic locus notch homolog protein 2 (Homo sapiens) (UniProt Q04721). As to the kind of experiment: small molecules binding Notch2 protein – biochemical, small-molecule microarray, 635 nm fluorescence, stem cell growth factors, primary screen (AID 1073). The conditions noted are these: higher = more signal.
The target of experiment [6] is Pro-neuregulin-1, membrane-bound isoform (Homo sapiens) (UniProt Q02297). As to the kind of experiment: small molecules binding neuregulin-1 protein – biochemical, small-molecule microarray, fluorescence 635/667, psychiatric disease protein project, primary screen (AID 1075).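 Note: score combines 667 nm spot fluorescence with signal to noise.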 The settings on record: NRG1 binding, 635 nm fluorescence, higher = more signal.
For experiment [7], the system named is Neuregulin-1 EGF-like domain. Nature of the experiment: small molecules binding NRG1 EGF domain – biochemical, small-molecule microarray, 635 nm fluorescence, primary screen (AID 1081).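 Note: binding of the protein to compounds printed on small-molecule microarray slides.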 The conditions noted are these: higher = more signal.
Experiment [8] in a line: FRG1 expression reporter modulators in myotubes – cell-based, C2C12 myotubes, firefly/Renilla luciferase, luminescence, FRG1 inhibition for FSHD, primary screen (AID 1084). The conditions noted are these: FRG1 promoter luciferase, higher = more signal, called active from +8 up or from −8 down.
Experiment [9] in a line: small molecules captured by biotinylated probe aFST – biochemical, small-molecule microarray, fluorescence 635/667, stem cell growth factor project, primary screen (AID 1086).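 Note: score merges 667 nm fluorescence with signal-to-noise of each printed compound spot.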 The settings on record: higher = more signal.
The nature of experiment [10]: binders of probe aHhip on microarray, primary screen, stem cell growth factor project, biochemical, small-molecule microarray, fluorescence 635/667 (AID 1087).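 Note: score merges spot fluorescence at 667nm with spot signal to noise ratio.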 The settings on record: higher = more signal.
The subject of experiment [11] is PRMT1 (protein arginine N-methyltransferase 1). Nature of the experiment: small molecules binding arginine methyltransferase PRMT1 – biochemical, small-molecule microarray, 635 nm fluorescence, primary screen (AID 1088).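 Note: binding of Prmt1 protein to compounds spotted on small-molecule microarray slides.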 The settings on record: higher = more signal.
Experiment [12] in a line: growth effects on S. cerevisiae YJM789 – YJM789 clinical isolate, OD600, 24 h, basal, primary screen (AID 1089).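 Note: growth of clinical yeast isolate S. cerevisiae YJM 789 seeded 1000 cells per well; test concentration not given here.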 The conditions noted are these: higher = more signal, called active from +8 up or from −8 down.
The nature of experiment [13]: S. pombe growth modifiers, basal conditions – strain 972, OD600, 24 h, no modulator, primary screen (AID 1090).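 Note: basal condition with compound alone and no growth modifier present; test concentration not given here.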 The conditions noted are these: S. pombe 972 growth, higher = more signal, called active from +8 up or from −8 down.
Experiment [14] can be described thus: budding yeast growth modifiers under rapamycin – strain BY4716, OD600, 96 h, primary screen (AID 1091). Note: test concentration not given here. The settings on record: S. cerevisiae BY4716 + rapamycin, higher = more signal, called active from +8 up or from −8 down.
Experiment [15] addresses Torsin-1A-interacting protein 2 (Homo sapiens) (UniProt Q8NFQ8). As to the kind of experiment: small molecules binding lysate-expressed LULL1 – cell lysate, human LULL1 lysate, 635/667 nm fluorescence, primary screen (AID 1092).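 Note: probe is lysate of COS7 cells overexpressing human LULL1; score merges per-feature 667 nm fluorescence with signal-to-noise.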 The conditions noted are these: small-molecule microarray, hLULL1 lysate binding, 635 nm fluorescence; higher = more signal.
A short description of experiment [16]: optical density change of DRC41 E. coli – strain DRC41, OD650, 24 h, E. coli filamentation project, primary screen (AID 1093).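 Note: MC1000 strain lacking acrAB efflux and sulA so SOS filamentation is blocked; test concentration not given here.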 The settings on record: E. coli DRC41 growth, higher = more signal, called active from +8 up or from −8 down.
The nature of experiment [17]: probe aLefty2 binding to arrayed compounds – biochemical, biotinylated probe, 635/667 nm fluorescence, primary screen (AID 1094).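 Note: score merges spot fluorescence near 667 nm with spot signal-to-noise ratio.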 The conditions noted are these: small-molecule microarray, higher = more signal.
Experiment [18] concerns Noggin (protein binding on small-molecule microarray). As to the kind of experiment: small molecules binding Noggin protein – biochemical, 635/667 nm fluorescence, primary screen (AID 1095).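 Note: score merges 667 nm feature fluorescence with signal to noise over triplicate slides.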 The conditions noted are these: 635 nm fluorescence, higher = more signal.
Experiment [19] deals with Neurogenic locus notch homolog protein 3 (Homo sapiens) (UniProt Q9UM47). As to the kind of experiment: small molecules binding NOTCH3 protein – biochemical, 635/667 nm fluorescence, primary screen (AID 1096). The conditions noted are these: small-molecule microarray, 635 nm fluorescence, higher = more signal.
Sequence of Neurogenic locus notch homolog protein 3 (Homo sapiens) (Q9UM47 whole entry, looked up): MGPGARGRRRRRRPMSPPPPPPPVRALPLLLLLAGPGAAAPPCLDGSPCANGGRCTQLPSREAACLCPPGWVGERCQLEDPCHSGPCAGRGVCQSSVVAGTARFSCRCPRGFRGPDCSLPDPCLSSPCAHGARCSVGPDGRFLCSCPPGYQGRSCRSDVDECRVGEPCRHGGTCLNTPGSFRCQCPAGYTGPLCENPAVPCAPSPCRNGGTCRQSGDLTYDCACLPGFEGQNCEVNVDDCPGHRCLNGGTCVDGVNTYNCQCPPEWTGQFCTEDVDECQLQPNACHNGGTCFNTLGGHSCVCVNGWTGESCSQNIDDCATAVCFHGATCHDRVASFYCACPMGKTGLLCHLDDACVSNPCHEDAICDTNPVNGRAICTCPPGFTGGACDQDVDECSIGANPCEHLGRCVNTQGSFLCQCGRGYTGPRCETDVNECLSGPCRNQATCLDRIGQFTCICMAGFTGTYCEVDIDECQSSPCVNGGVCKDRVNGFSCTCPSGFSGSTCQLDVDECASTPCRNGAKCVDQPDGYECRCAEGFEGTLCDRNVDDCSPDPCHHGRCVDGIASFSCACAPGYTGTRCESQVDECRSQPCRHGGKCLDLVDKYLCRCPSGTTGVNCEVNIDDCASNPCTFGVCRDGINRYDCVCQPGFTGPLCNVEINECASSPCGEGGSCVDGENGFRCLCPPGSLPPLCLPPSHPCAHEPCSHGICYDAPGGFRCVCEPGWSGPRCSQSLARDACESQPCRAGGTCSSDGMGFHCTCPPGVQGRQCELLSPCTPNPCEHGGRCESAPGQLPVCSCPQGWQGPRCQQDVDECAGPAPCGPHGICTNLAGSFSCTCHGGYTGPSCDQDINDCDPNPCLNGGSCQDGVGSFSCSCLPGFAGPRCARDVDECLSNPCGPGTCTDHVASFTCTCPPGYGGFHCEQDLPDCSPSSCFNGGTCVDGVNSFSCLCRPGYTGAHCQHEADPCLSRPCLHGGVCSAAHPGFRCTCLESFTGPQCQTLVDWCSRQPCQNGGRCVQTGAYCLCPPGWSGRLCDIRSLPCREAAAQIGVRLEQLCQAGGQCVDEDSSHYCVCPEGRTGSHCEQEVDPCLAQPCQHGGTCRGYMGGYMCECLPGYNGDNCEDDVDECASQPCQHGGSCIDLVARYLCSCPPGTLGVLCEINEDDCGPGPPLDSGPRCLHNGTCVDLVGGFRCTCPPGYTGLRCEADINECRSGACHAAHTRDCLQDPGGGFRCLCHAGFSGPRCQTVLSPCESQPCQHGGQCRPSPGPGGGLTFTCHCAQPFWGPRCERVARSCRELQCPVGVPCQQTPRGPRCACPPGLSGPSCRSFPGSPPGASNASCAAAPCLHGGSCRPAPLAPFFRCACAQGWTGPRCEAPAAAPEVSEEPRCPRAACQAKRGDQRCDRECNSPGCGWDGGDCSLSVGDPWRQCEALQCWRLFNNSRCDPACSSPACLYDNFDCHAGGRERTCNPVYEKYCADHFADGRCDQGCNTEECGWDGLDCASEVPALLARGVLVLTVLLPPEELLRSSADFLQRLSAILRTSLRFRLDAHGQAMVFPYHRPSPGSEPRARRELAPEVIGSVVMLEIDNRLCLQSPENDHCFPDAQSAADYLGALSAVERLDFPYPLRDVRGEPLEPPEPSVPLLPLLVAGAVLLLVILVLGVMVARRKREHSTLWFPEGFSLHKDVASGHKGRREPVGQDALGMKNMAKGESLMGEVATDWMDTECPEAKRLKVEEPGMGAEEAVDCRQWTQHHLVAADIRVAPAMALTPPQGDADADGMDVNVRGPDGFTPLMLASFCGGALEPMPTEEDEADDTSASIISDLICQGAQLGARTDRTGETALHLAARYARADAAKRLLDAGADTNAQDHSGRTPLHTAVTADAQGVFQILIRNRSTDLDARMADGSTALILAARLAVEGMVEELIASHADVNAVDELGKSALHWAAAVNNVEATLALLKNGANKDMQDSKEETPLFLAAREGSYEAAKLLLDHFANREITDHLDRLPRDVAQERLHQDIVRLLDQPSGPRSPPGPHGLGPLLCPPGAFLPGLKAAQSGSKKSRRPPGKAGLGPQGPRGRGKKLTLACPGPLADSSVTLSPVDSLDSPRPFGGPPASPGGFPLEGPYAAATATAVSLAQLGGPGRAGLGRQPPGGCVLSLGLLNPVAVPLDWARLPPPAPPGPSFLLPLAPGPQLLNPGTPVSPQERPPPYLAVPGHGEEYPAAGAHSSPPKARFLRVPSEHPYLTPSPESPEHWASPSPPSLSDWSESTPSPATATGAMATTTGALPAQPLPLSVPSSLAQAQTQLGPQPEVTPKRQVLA
A short description of experiment [20]: probe aEGFR binding to arrayed compounds – biochemical, biotinylated probe, 635/667 nm fluorescence, primary screen (AID 1097).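 Note: probe is a biotinylated anti-EGFR antibody binding compounds printed on slides; score combines fluorescence near 667 nm and signal to noise of each spot.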 The settings on record: small-molecule microarray, higher = more signal.

Sequence of Neurogenic locus notch homolog protein 2 (Homo sapiens) (Q04721 whole entry, looked up, canonical isoform): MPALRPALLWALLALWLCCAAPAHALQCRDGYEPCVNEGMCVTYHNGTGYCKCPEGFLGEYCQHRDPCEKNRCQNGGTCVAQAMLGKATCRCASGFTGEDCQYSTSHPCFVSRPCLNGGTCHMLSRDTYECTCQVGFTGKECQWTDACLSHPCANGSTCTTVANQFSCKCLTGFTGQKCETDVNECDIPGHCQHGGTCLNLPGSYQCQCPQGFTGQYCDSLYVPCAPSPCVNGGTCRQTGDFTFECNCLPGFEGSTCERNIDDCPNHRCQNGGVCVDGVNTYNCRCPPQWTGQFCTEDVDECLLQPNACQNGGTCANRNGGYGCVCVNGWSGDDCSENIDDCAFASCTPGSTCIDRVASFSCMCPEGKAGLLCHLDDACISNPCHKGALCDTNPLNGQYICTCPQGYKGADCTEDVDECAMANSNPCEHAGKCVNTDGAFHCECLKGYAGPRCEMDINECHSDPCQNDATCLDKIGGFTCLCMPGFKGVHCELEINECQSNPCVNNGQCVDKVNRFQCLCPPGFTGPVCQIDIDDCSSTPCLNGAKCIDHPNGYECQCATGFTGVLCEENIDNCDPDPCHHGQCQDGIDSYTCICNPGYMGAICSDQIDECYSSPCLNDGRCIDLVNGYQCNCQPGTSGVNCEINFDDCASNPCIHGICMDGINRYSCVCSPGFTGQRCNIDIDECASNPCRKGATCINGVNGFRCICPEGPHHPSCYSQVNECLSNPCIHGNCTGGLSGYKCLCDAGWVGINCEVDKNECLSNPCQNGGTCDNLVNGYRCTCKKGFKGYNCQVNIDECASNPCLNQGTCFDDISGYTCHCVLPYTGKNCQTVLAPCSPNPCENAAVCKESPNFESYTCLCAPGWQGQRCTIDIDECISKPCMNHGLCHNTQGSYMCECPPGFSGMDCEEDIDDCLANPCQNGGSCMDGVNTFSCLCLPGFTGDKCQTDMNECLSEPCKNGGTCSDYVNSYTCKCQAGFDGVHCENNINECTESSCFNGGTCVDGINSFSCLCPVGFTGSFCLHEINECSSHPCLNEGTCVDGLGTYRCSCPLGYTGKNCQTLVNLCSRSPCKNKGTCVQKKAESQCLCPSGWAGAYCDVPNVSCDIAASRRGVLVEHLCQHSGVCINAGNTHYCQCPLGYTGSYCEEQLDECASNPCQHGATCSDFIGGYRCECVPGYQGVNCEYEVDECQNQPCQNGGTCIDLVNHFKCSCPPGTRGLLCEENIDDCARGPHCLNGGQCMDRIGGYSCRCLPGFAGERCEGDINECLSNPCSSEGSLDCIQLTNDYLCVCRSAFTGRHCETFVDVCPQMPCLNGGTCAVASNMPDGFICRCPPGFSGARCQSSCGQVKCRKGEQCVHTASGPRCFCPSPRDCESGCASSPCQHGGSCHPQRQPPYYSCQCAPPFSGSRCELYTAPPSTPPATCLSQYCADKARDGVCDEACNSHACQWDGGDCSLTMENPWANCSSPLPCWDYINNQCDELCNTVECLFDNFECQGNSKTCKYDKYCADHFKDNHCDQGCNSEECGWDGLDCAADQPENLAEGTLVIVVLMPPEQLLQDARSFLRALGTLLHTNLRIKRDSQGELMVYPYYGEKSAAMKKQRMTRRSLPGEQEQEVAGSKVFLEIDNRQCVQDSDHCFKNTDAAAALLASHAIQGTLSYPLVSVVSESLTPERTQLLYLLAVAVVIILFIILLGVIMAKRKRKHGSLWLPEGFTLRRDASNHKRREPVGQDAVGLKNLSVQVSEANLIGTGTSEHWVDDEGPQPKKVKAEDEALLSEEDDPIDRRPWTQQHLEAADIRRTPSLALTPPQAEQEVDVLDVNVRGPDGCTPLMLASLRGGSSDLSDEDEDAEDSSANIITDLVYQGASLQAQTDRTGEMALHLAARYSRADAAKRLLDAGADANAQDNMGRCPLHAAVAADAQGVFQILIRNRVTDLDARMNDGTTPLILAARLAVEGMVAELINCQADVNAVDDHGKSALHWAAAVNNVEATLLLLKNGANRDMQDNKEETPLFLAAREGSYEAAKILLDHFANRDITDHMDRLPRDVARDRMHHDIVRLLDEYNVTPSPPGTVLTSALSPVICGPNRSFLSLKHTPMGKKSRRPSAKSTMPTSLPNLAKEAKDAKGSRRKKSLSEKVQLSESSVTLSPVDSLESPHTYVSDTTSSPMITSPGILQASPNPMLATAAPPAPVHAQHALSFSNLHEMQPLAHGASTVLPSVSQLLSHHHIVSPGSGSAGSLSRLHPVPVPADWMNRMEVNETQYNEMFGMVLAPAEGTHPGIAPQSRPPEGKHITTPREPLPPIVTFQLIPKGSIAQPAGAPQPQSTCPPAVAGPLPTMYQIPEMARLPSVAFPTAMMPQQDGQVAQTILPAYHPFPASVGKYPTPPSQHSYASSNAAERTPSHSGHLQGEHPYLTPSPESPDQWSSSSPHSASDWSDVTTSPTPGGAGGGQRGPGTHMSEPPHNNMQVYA

For `C[N+](C)(C)CCCCCCNC(=O)[C@H]1C[C@H]2C(=O)N[C@@H](CCCC[N+](C)(C)C)C(=O)N2[C@H]1c1cccc(OCCO)c1`, the composite z-score was -0.54 and 1.52 in experiment [1]; 0.5 and 0.444 in experiment [2]; -0.0546 and 0.0108 in [3]; -0.232 and 0.0517 in experiment [4]; -0.004 and -0.276 in experiment [5]; 0.55 and -0.353 in experiment [6]. The composite z-score is 1.2 and 1.47 in experiment [7]; 0.469 and 0.696 in experiment [9]; -0.293 and 0.535 in experiment [10]; 1.46 and 0.0165 in experiment [11]; 2.99 and 0.566 in experiment [15]; -0.0589 and 0.582 in experiment [17]. Besides, the composite z-score in [18] is 1.94 and 0.904; in experiment [19] it was 1.01 and -0.0712; in experiment [20], -0.0703 and 0.127. Further, the z-score was 3.98 (inactive) and 3.53 (inactive) in [8]; -2.56 (inactive) and 0.455 (inactive) in experiment [12]; -1.18 (inactive) and -0.331 (inactive) in experiment [13]; 0.162 (inactive) and 1.01 (inactive) in experiment [14]; 0.598 (inactive) and -0.404 (inactive) in experiment [16].

For the compound `C=CCN(Cc1ccccc1)C(=O)C1N(c2ccc(CCO)cc2)C(=O)C2C(C(=O)O)C3C=CC21O3` (stereo not given), the composite z-score was 1.72 and 0.902 in experiment [1]; -0.723 and -0.963 in experiment [2]; -0.194 and -0.19 in [3]; -0.362 and -0.749 in experiment [4]; -2.7 and -2.66 in experiment [5]; 0.191 and -0.96 in [6]. Moreover, the composite z-score was 0.161 and -0.559 in [7]; -1.44 and -0.907 in experiment [9]; -0.0994 and -0.431 in [10]; -1.64 and -0.655 in experiment [11]; -0.933 and -1.02 in experiment [15]; 0.0395 and 0.0834 in [17]. Besides, the composite z-score in [18] was -2.88 and -1.99; in experiment [19] it was -1.35 and -1.12; in [20] it was -0.418 and -0.305. Besides, the z-score in experiment [8] is 2.4 (inactive) and 1.24 (inactive); in [12] it was 0.774 (inactive) and -0.721 (inactive); in experiment [13] it was -0.455 (inactive) and 0.116 (inactive); in [14] it was 0.599 (inactive) and -1.29 (inactive); in experiment [16], 1.12 (inactive) and 2.04 (inactive).

For `C[N+](C)(C)CCCCCCNC(=O)[C@H]1C[C@H]2C(=O)N[C@@H](CCCC[N+](C)(C)C)C(=O)N2[C@H]1c1ccc(O)cc1`, the composite z-score is 0.267 and 0.341 in experiment [1]; 0.137 and 0.115 in experiment [2]; -0.106 and -0.158 in [3]; 0.105 and 0.129 in [4]; -0.2 and -0.619 in experiment [5]; -0.0293 and -0.0659 in experiment [6]. The composite z-score is 1.07 and 1.41 in experiment [7]; -0.15 and -0.508 in experiment [9]; -0.0994 and 0.2 in [10]; 0.258 and -0.147 in experiment [11]; 0.106 and 0.967 in [15]; -0.0322 and -0.0179 in experiment [17]. For the same compound, the composite z-score in [18] was 0.938 and 0.161; in experiment [19], -0.275 and -0.316; in experiment [20] it was -0.151 and -0.236. Further, the z-score in experiment [8] is 0.996 (inactive) and -0.0859 (inactive); in [12], 0.166 (inactive) and 0.547 (inactive); in experiment [13], 0.268 (inactive) and -0.656 (inactive); in [14], 0.122 (inactive) and 0.411 (inactive); in experiment [16], 0.595 (inactive) and -0.0409 (inactive).

On to `C=CCN(Cc1ccccc1)C(=O)C1N(CCOCCO)C(=O)C2C(C(=O)O)C3C=CC21O3` (stereo not given), for which the composite z-score in experiment [1] was 1.75 and 1.34; in experiment [2], -1.1 and -1.84; in [3], -0.309 and -0.27; in experiment [4], -2.7 and -1.09; in [5], -2.27 and -1.42; in experiment [6], 1.27 and 0.866. For the same compound, the composite z-score is 0.731 and 0.433 in [7]; -1.06 and -1.03 in experiment [9]; -0.423 and -0.362 in experiment [10]; -0.576 and -0.797 in experiment [11]; 3.27 and 2.73 in [15]; 0.22 and 0.141 in experiment [17]. The composite z-score was -3.1 and -1.88 in experiment [18]; -0.74 and -0.734 in [19]; -0.323 and -0.278 in experiment [20]. In addition, the z-score in [8] is -0.91 (inactive) and -0.244 (inactive); in experiment [12], -1.93 (inactive) and 0.844 (inactive); in [13], -1.52 (inactive) and -0.0833 (inactive); in experiment [14], -1.25 (inactive) and 0.225 (inactive); in experiment [16], 2.42 (inactive) and 1.4 (inactive).
